Out of some 2,200 compounds screened, about 530 (24%) were called active. A selection follows. Potency and affinity values are given separately. Values without a mark were called inactive.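 How the source made its calls: active means inhibition above a set limit at one or more concentrations of the dose series; inactive means inhibition under that limit at every dose.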
Assay: S. Typhimurium nonspecific reporter signal inhibition – Salmonella Typhimurium, GFP fluorescence, counter-screen for PhoP regulon inhibitor project, dose response (AID 2401);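 further: S. typhimurium with Mg-insensitive nmpC-GFP reporter grown at 10 µM Mg2+; drop in reporter fluorescence reflects general culture growth inhibition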
Settings: 4 h; series mostly up to 150 µM; inhibition: at the top concentration

Row | SMILES | inhibition [%]
1 | Cc1ccc(-c2nc3ccccc3s2)cc1S(=O)(=O)N1CCCC1 | -16.7
2 | CCOC(=O)Cc1ccc2sc(-c3ccccc3)nc2c1 | -22
3 | COc1ccc(C2=NOC(C(=O)Nc3ccc(C)cc3)C2)cc1OC (configuration not stated) | 2.64
4 | COc1cccc(C2CC(c3ccccc3OC)n3nc(N)nc3N2)c1 (configuration not stated) | -20.8
5 | CCCc1cc(C(=O)NNC(=S)NC(C)c2ccccc2)cs1 (configuration not stated) | -35.7
6 | Cc1ccc(-n2sc3ccccc3c2=O)cc1S(=O)(=O)N1CCCCC1 | 8.77
7 | CCNC(=O)COC(=O)CCC(=O)c1cccs1 | -7.69
8 | FC(F)(F)c1cc(C(F)(F)F)c2ccc(Oc3ccccc3)nc2n1 | 9.05
9 | Fc1ccccc1COc1ccc(Br)cc1CNCc1ccncc1 | 1.55
10 | O=C(Cc1ccccc1)NCc1ccc(F)cc1 | -30.9
11 | O=C(Nc1ccc(S(=O)(=O)Nc2nccs2)cc1)c1cc(-c2ccccc2)nc2ccccc12 | 4.41
12 | COc1ccc(C(C)=O)c2c(O)cccc12 | 4.56
13 | CC1(C)CC(=O)C2=C(C1)OC1=C(C(=O)CC(C)(C)C1)C2c1ccc(O)cc1O | 9.69
14 | c1ccc(-n2cnc3cc(NCc4ccccn4)ccc32)cc1 | -4.69
15 | CCOC(=O)C1(S(=O)(=O)c2ccccc2)CCN(Cc2ccc(Cl)cc2)CC1 | 5.17
16 | O=C(Nc1ccc2c(c1)oc1ccccc12)N1CCOCC1 | -7.09
17 | CCOc1ccccc1OCC(=O)Nc1ccc(S(=O)(=O)Nc2nc(C)cc(C)n2)cc1 | -11.6
18 | Cc1ccc(SC(c2ccc(C)cc2)C(Cn2cncn2)C(=O)c2ccccc2)cc1 (configuration not stated) | -15.4
19 | CN(C)c1nc(N)nc(Cn2ccnc2)n1 | -5.04
20 | N/C(=N\OC(=O)c1cccs1)C1(c2ccc(Cl)cc2Cl)CC1 | -14.9
21 | COc1cccc(C2CC(=O)Nc3cc(OC)c(OC)c(OC)c32)c1OC (configuration not stated) | -6.54
22 | COc1cc(C2Nc3cccc4cccc(c34)N2)cc(OC)c1O | 23.9
23 | C=CCc1ccccc1OCC(O)CN1CCN(CCN2C(=O)c3cccc4cccc(c34)C2=O)CC1 (configuration not stated) | 1.41

Row | SMILES | inhibition [%]
24 | C=C(C)Cn1c(CCn2c3ccccc3c3ccccc32)n[nH]c1=S | 4.79
25 | CN(C(=O)c1cccc(C#N)c1)c1nnc(-c2cnccn2)s1 | 1.99
26 | Cn1c(CC(=O)Nc2ccc(Cl)c(Cl)c2)nnc1SCC(=O)Nc1nccs1 | -37.2
27 | Cc1cc2ncn(CC(O)COc3cccc(C(=O)O)c3)c2cc1C (configuration not stated) | -28.7
28 | N#Cc1c(N)nc(SCC(=O)NC2CCCCC2)c(C#N)c1-c1ccc(Cl)cc1 | -24.1
29 | Fc1cccc(NCc2cn3ccccc3n2)c1 | 23.2
30 | O=S(=O)(c1ccc(N2CCCC2c2nc3ccccc3s2)nc1)N1CCOCC1 (configuration not stated) | -14.8
31 | Nc1nnc(Sc2ccc(Cl)cc2[N+](=O)[O-])s1 | -0.98
32 | C#CCn1cc(/C=N/Nc2nc3ccccc3[nH]2)c2ccccc21 | 31.1
33 | CN(c1cccc(Cl)c1)S(=O)(=O)c1cccc(C(=O)Nc2nc3ccccc3[nH]2)c1 | 16.2
34 | CCN(CC)c1ccc(/C=N/NC(=S)NCc2ccccc2)c(O)c1 | 9.66
35 | C(=C\c1ccccc1)/C=N/Nc1nc2ccccc2[nH]1 | 19.1
36 | COc1ccc(/C=C/c2nc3ccccc3n2Cc2ccccc2OC)cc1 | -5.49
37 | COc1ccccc1NC(=O)Cn1nnc(-c2ccccc2NC(=O)c2cccs2)n1 | -10.7
38 | COC(=O)CSc1nnc(-c2ccco2)n1Cc1ccco1 | -13.6
39 | Cc1cccc(-n2nc3c(c2NC(=O)c2ccco2)CSC3)c1C | -29.7
40 | C/C(=N/Nc1nc(-c2ccc(Cl)cc2)cs1)c1cccs1 | -20.6
41 | O=C(C[n+]1cc(-c2ccccc2)n2c1CCCCC2)c1ccc(Cl)cc1 | -22.6
42 | CCN(CC)CC(=O)Nc1nc(-c2ccc(Cl)cc2)cs1 | -3.92
43 | COc1ccc(OC)c(NC(=S)NCCCN2CCOCC2)c1 | -26.6
44 | CN(CCNS(=O)(=O)c1ccc2c(c1)oc(=O)n2C)Cc1ccccc1 | 14.6
45 | Cc1cc(C)c(C#N)c(SCC(O)CS(=O)(=O)Cc2ccccc2)n1 (configuration not stated) | -4.96
46 | O=C(CSC1CCCCC1)Nc1ccccc1Br | -14.2

Row | SMILES | inhibition [%]
47 | Cc1ccc(C(=O)Oc2ccc(C(=O)COC(=O)c3cnccn3)cc2)cc1 | -20.6
48 | O=C(NC1CCCCC1)C(c1ccncc1)N(Cc1ccccc1)C(=O)c1ccc(-c2ccccc2)[nH]1 (configuration not stated) | 8.67
49 | Clc1ccccc1OCCn1ccnc1 | -11.3
50 | Cc1ccc(C(=O)NCc2ccc(Cl)cc2)o1 | 15.7
51 | S=C(Nc1ccc2snnc2c1)N1CCN(c2ccccn2)CC1 | 34.2
52 | CC1CN(C(=O)CCc2ccccc2)C(C)CN1C(=O)CCc1ccccc1 (configuration not stated) | 1.08
53 | Cc1ccc(NC(=S)NC(NC(=O)c2ccco2)C(Cl)(Cl)Cl)cc1 (configuration not stated) | 12.3
54 | O=C(NC(NC(=S)Nc1ccc(Cl)cc1)C(Cl)(Cl)Cl)c1ccco1 (configuration not stated) | -30.7
55 | O=c1c(Br)c(Br)cnn1-c1ccccc1 | 26.3
56 | Clc1ccc(-c2csc3ncnc(N4CCc5ccccc5C4)c23)cc1 | -19.2
57 | CCOC(=O)c1sc2nccc(N(C)C)c2c1N=CNOCc1c(F)cccc1Cl | 0.78
58 | Cc1ccc2cccnc2c1NC(=S)NC(=O)c1ccccc1 | 3.45
59 | CCCCCn1c(C(C)NC(=O)CCC)nc2ccccc21 (configuration not stated) | 4.48
60 | O=C(NC(c1ccc(Cl)cc1)c1c(O)ccc2ccccc12)c1ccccc1 (configuration not stated) | -14.6
61 | O=C(Cc1ccccc1)NC1c2ccccc2-c2ccccc21 | -12.7
62 | O=C(CSc1nnc(-c2ccc(O)cc2)n1-c1ccccc1)CC(=O)Nc1ccccc1 | 15.1
63 | O=C(OCC1COc2ccccc2O1)c1ccccc1F (configuration not stated) | -18.5
64 | CC1=C(C(=O)OCC2CCCO2)C(c2cccc(C(F)(F)F)c2)C2=C(CC(c3ccco3)CC2=O)N1 (configuration not stated) | -25.9
65 | O=S(=O)(Nc1ccc(Cc2ccncc2)cc1)c1ccc(Br)s1 | -31.1
66 | Cn1ncc(N=Cc2ccccc2O)c1C(=O)Nc1ccccc1 | 8.45
67 | N#CC1=C(N)Oc2c(O)cc3ccccc3c2C1c1ccsc1 (configuration not stated) | -14.3
68 | O=C(CSCc1ccccc1)Nc1ccc2c(c1)OCO2 | -7.93
69 | CCOc1cc(CNn2cnnc2)ccc1OCC(=O)NC1CCCCC1 | -8.61

Row | SMILES | inhibition [%]
70 | O=C(CCCNS(=O)(=O)c1ccccc1)NCc1ccco1 | -22.5
71 | Cc1ccc(C(=O)Nc2ccc3c(c2)OCO3)o1 | 18.3
72 | Clc1ccc(-c2cnc3n2CCC3)cc1 | 15
73 | Clc1ccc(C[n+]2cc(-c3ccc(Cl)cc3)n3c2CCC3)cc1 | 36.7
74 | COC(=O)Cc1c(O)ccn(Cc2ccc(F)cc2)c1=O | -29.4
75 | O=C(O)Cn1cc(C(=O)c2ccco2)c2ccccc21 | 2.21
76 | CCn1cc(C(=O)O)c(=O)c2cc(OC)ccc21 | 32.4
77 | O=C(Nc1ccc(NC(=O)C23CC4CC(CC(C4)C2)C3)cn1)c1ccco1 | -21.7
78 | Oc1ccc(-c2n[nH]c(=S)n2-c2ccc3c(c2)OCCO3)c(O)c1 | -14.8
79 | Nn1c(COc2cccc(Br)c2)nnc1SCC(=O)N1CCc2ccccc2C1 | -13.3
80 | c1ccc2c(C3=NNC(=NC4CC4)SC3)c[nH]c2c1 | 13.1
81 | O=C(Nc1cnn(Cc2ccc(Cl)cc2Cl)c1)c1noc2c1CCCC2 | -3.26
82 | CC(=O)c1c(N2CCN(C(=O)C3CCCO3)CC2)nc(=S)n(-c2ccccc2)c1C (configuration not stated) | -21.4
83 | Nc1ccccc1NC1=CC(=O)CC(c2ccco2)C1 (configuration not stated) | 9.99
84 | CCOC(=O)C1=NNC2(c3ccc(Cl)cc3)C(=O)N(c3cc(C)cc(C)c3)C(=O)C12 (configuration not stated) | -3.41
85 | NC1=NC(=Nc2ccc(Cl)cc2)c2ccccc21 | -24.5
86 | C=CCNCC#CCOc1ccc(OC)cc1 | -14.8
87 | O=C1NC2=C(CCc3ccccc32)C(c2ccc(Br)cc2)N1 (configuration not stated) | 6.23
88 | Cc1nc(C(=O)Nc2ccc(Cl)cc2)nn1-c1ccc([N+](=O)[O-])cc1 | -32.7
89 | O=c1[nH]c2cc3c(cc2cc1CN(CCc1ccccc1)Cc1nnnn1CC1CCCO1)OCO3 (configuration not stated) | 18.2
90 | Cc1cc(-c2csc(NC(=O)c3ccc(S(=O)(=O)N(C)C)cc3)n2)c(C)n1-c1ccccc1 | 12.5
91 | Cc1cc(C(=O)NCc2ccco2)no1 | -21.8
92 | COc1ccc(-c2cc(-c3ccc(OC)c(OC)c3)n[nH]2)c(O)c1 | 14.4

Row | SMILES | inhibition [%]
93 | COCCNC(=O)c1ccccc1NS(=O)(=O)c1ccc(Br)s1 | -25.5
94 | Cc1cccn2cc(CSc3nnc(Nc4ccc(C(C)C)cc4)s3)nc12 | 8.71
95 | CCC(CC)C(=O)N1c2ccc(F)cc2CCC1C (configuration not stated) | 4.44
96 | CC1(C)CC(=O)C2=C(C1)N(Cc1ccccc1)C(=O)C2(O)C(F)(F)F (configuration not stated) | -24.5
97 | COc1ccc(CNc2nc3c(c(=O)[nH]c(=O)n3C)n2CCCc2ccccc2)cc1 | -4.23
98 | COC(=O)c1cc(C#N)c(Oc2cccc(C)c2C)nc1C | -23.6
99 | COC(=O)CN1C(c2ccc(OC)cc2)=Nc2ccc(Cl)cc2C1c1ccccc1 (configuration not stated) | -26.8
100 | CCCCn1c(O)c(C(CC)=Nc2ccc3c(c2)CCC3)c(=O)[nH]c1=O | -7.34
101 | Cc1ccc(C(=O)N2CC3(C(C)C)CN(C(=O)c4ccc(C)cc4)CC(C(C)C)(C2)C3=O)cc1 | -24.9
102 | Cc1ccc(C(=O)C(OC(=O)COc2ccccc2C)c2ccccc2)cc1 (configuration not stated) | 0.19
103 | Cc1cc(C)c(NC(=O)COc2ccccc2C(=O)Nc2ccc3c(c2)oc2ccccc23)c(C)c1 | -12.5
104 | CC1(C)CC(=O)C=C(Nc2ccccc2NC(=O)c2cnccn2)C1 | -11.4
105 | COc1cc(C2NC(=O)NC(c3ccccc3)=C2C(C)=O)ccc1OCC(=O)O (configuration not stated) | -5.18
106 | Cc1c(/C=C/C(=O)c2ccccc2)cnn1C | -35.3
107 | Cc1ccc(C(=O)c2ccccc2C(=O)O)c(O)c1 | 5.97
108 | COc1cccc(OC)c1C(=O)NC(=S)Nc1cc(-c2nc3ccccc3[nH]2)ccc1Cl | 15.3
109 | Cc1cc(C=O)c(C)n1-c1ccc(Oc2ccc([N+](=O)[O-])cn2)cc1 | 0.24
110 | CCCn1c(SCC(=O)NCCc2ccccc2)nnc1-c1cccnc1 | -16.1
111 | O=[N+]([O-])c1ccc(N2CCN(CCOc3nonc3-c3ccccc3)CC2)c(Cl)c1 | -27.8
112 | Cc1ccc(S(=O)(=O)c2c(N)n(NC(=O)c3ccco3)c3nc4ccccc4nc23)cc1 | -18.7
